Results filed as inconclusive are left out. Unmarked numbers belong to inactive results. Calls of active or inactive are those of the source. Calls come from the whole dose curve; as a rule, active = well fitted cell-killing curve with a large enough effect; inconclusive = small, poorly fitted or top-dose-only effect, or effect the other way; inactive = no such curve, though single readings can be large or run the other way.
The compounds below were run on Jar (assay: Confirmatory qHTS for gynecologic anti-cancer compounds from libraries of approved drugs and bioactive compounds). Details: gynecologic cancer cell panel viability, ATPlite luminescence, 48 h; series mostly up to 57.6 µM.
Method in brief: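 ATPlite luminescence read-out of cell viability; IC50 from 11-point 1:3 titrations, 57.5 uM to 0.977 nM, 48 h compound exposure at 37 C, 5% CO2. Cells seeded at 1,000/well 16 h before dosing.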
% is set by controls: 0 for no effect and ±100 for the full control effect; potency is the fitted concentration of half-maximal effect.
Note: nearly all actives have a fitted effect of over 55% in size.

Compound | Potency | activity change, negative = viability loss
CN(C)CC/C=C1\c2ccccc2COc2ccccc21 | inactive | 
NC(=O)c1cccc2cn(-c3ccc([C@@H]4CCCNC4)cc3)nc12 | inactive | 
COc1ccc2cc3[n+](cc2c1OC)CCc1cc2c(cc1-3)OCO2 | 4.32 µM (active) | 
C[C@]12CCC(=O)C=C1CC[C@@H]1[C@@H]2[C@@H](O)C[C@@]2(C)[C@H]1CC[C@]2(O)C(=O)CO | inactive | 
O=c1[nH]c(=O)n([C@H]2C[C@H](O)[C@@H](CO)O2)cc1Br | inactive | 
CC[C@H](Nc1ncnc2nc[nH]c12)c1nc2cccc(F)c2c(=O)n1-c1ccccc1 |  | -10.1% [at 10.7 µM]
Nc1ccccc1NC(=O)c1ccc(CNc2nccc(-c3cccnc3)n2)cc1 | 1.93 µM (active) | 
Nc1ccccc1NC(=O)c1ccc(CNC(=O)OCc2cccnc2)cc1 | 4.32 µM (active) | 
CCCCN(CCCC)C(=O)CN1C[C@H](c2ccc3c(c2)OCO3)[C@@H](C(=O)O)[C@@H]1c1ccc(OC)cc1 | inactive | 
Cn1cc(-c2[nH]c3cc(NC(=O)[C@H](N)C4CCCCC4)cc4c3c2C=NNC4=O)cn1 | 10.9 µM (active) | 
COc1ccc2c(c1OC)C(=O)O[C@@H]2[C@H]1c2c(cc3c(c2OC)OCO3)CCN1C | 30.6 µM (active) | 
Cc1nc(Nc2n[nH]c3c2CN(C(=O)NC(CN(C)C)c2ccccc2)C3(C)C)c2sccc2n1 (configuration not stated) | inactive | 
CC(C)(C)C(=O)OCOP(=O)(COCCn1cnc2c(N)ncnc21)OCOC(=O)C(C)(C)C | 9.68 µM (active) | 
COc1cc2c(NC3CCN(C(C)C)CC3)nc(C3CCCCC3)nc2cc1OCCCN1CCCC1 | 10.9 µM (active) | 
COC(C)(C)CCn1nc(Nc2c(C)cccc2C)c2cnc(Nc3ccc(OCCN4CCCC4)c(F)c3)nc21 | 27.3 µM (active) | 
CC[C@@]1(O)C(=O)OCc2c1cc1n(c2=O)Cc2cc3c(CN(C)C)c(O)ccc3nc2-1 | 7.69 µM (active) | 
CN(C)CCC(CSc1ccccc1)Nc1ccc(S(=O)(=O)NC(=O)c2ccc(N3CCN(Cc4ccccc4-c4ccc(Cl)cc4)CC3)cc2)cc1[N+](=O)[O-] (configuration not stated) | 8.63 µM (active) | 
Cc1cc(C2CCCCC2)n(O)c(=O)c1 | 8.86 µM (active) | 
Cc1ccc(C(N)=O)cc1Nc1nccc(-c2cn(C(C)C)c3cnccc23)n1 | 6.85 µM (active) | 

Compound | Potency | activity change, negative = viability loss
CCN(CC)CCOc1ccc(/C(=C(\Cl)c2ccccc2)c2ccccc2)cc1 | 89.1 µM (active) | 
CCCc1nn(C)c2c(=O)[nH]c(-c3cc(S(=O)(=O)N4CCN(C)CC4)ccc3OCC)nc12 | inactive | 
Cc1nc(NC(=O)N2CCCC2C(N)=O)sc1-c1csc(C(C)(C)C)n1 (configuration not stated) | 21.7 µM (active) | 
CN(C)C(CCOc1cccc2ccccc12)c1ccccc1 (configuration not stated) | inactive | 
CNc1nccc(-c2cccnc2Oc2cc(C(=O)Nc3cccc(C(F)(F)F)c3)ccc2C)n1 | 19.3 µM (active) | 
NC(=O)c1ccc2nc(-c3ccc(Oc4ccc(Cl)cc4)cc3)[nH]c2c1 | 24.3 µM (active) | 
COc1ccc(CCC(=O)c2c(O)cc(O[C@@H]3O[C@H](CO)[C@@H](O)[C@H](O)[C@H]3O[C@@H]3O[C@@H](C)[C@H](O)[C@@H](O)[C@H]3O)cc2O)cc1O | inactive | 
CCc1c2c(nc3ccc(O)cc13)-c1cc3c(c(=O)n1C2)COC(=O)[C@]3(O)CC | 1.72 µM (active) | 
O=C1NC(=O)C(c2cnc3ccccn23)=C1c1cn2c3c(cccc13)CN(C(=O)N1CCOCC1)CC2 | inactive | 
Cc1cc(Nc2cc(N3CCN(C)CC3)nc(Sc3ccc(NC(=O)C4CC4)cc3)n2)n[nH]1 | inactive | 
O=C(CCCCCCNC(=O)c1cnc(N(c2ccccc2)c2ccccc2)nc1)NO | 8.63 µM (active) | 
Cn1c(=O)c(F)c(Nc2ccc(I)cc2F)c2c(=O)n(CC(O)CO)cnc21 (configuration not stated) | inactive | 
COc1cc2c(cc1-c1c(C)noc1C)ncc1[nH]c(=O)n(C(C)c3ccccn3)c12 (configuration not stated) | 27.3 µM (active) | 
CC(=O)Nc1cccc(-n2c(=O)n(C3CC3)c(=O)c3c(Nc4ccc(I)cc4F)n(C)c(=O)c(C)c32)c1 | inactive | 
CCCCc1oc2ccccc2c1C(=O)c1cc(I)c(OCCN(CC)CC)c(I)c1 | 79.4 µM (active) | 
O=C(c1ccc(F)c(F)c1Nc1ccc(I)cc1F)N1CC(O)([C@@H]2CCCCN2)C1 | 21.7 µM (active) | 
Cc1nc(N)nc(N)c1-c1ccc(Cl)c(Cl)c1 | 4.85 µM (active) | 
CCN(CC)CCCC(C)Nc1ccnc2cc(Cl)ccc12 (configuration not stated) | inactive | 

From PubChem BioAssay AID1345085 (National Center for Advancing Translational Sciences (NCATS), 2018)
